# From PubChem BioAssay
# The sample as a whole holds a higher share of hits than the screen did.
# Pf Dd2 inh: qHTS Primary assay for Inhibitors of Plasmodium falciparum Dd2 growth in vitro | P. falciparum Dd2 growth, SYBR Green, 72 h | Potency, µM (series often up to 28.9 µM), for inactives: top-dose activity, negative = inhibition, hits mostly inhibitors | 4.3% of 120,000 active | AID 1347417, 2020; active = well fitted inhibition curve with a large enough effect;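 also: plate controls were DMSO vehicle for no effect and reference drug for full effect; nearly all actives have a fitted effect of over 65% in size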
#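 Readout: SYBR Green fluorescence, 485 nm excitation, 535 nm emission, after ~16 h lysis at 37C. Before that, Dd2-infected red cells (2.5% hematocrit) grew 72 h with compound, 29 uM top final concentration.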
# An asterisk follows results filed as active; i = inactive; [ ] = remark or other dose. Potency is read from the fitted curve at half-maximal effect.
SMILES,Pf Dd2 inh
CCc1ccc(Nc2ncnc3sc4c(c23)CCCC4)cc1,i
O=C(O)CCC(=O)N1Cc2ccccc2CC2(CCCN(Cc3cccnc3)C2)C1 (configuration not stated),8%
O=C(Nc1ccc(Br)cc1F)N1CC=C(c2c[nH]c3ccccc23)CC1,1%
CCCOc1ccc(C2c3c(-c4c(C)cc(C)cc4O)n[nH]c3C(=O)N2CCO)cc1 (configuration not stated),i
CCNc1nc2c(c(=O)[nH]c(=O)n2C)n1CC(O)COc1ccc(Cl)cc1Cl (configuration not stated),-13%
CN1CCN(CCC(=O)Nc2ccc(Cl)cc2)CC1,i
CCOC(=O)c1c(-c2ccccc2)csc1NC(=O)c1nc(SCC)ncc1Cl,51%
O=C(CN1C(=O)COc2ccc(C(=O)COc3ccc(F)cc3F)cc21)Nc1ccc(F)cc1,i
Cc1nn(C)c2nc(NCCC(=O)N3CCC(C)CC3)sc12,-8%
COc1ccc(-c2[nH]nc3nc(-c4cc(OC)c(OC)c(OC)c4)cc(C(=O)O)c23)cc1,-15%
O=C(NC[C@H]1OC[C@@H](NCc2ccccc2O)[C@@H]1O)C1CCCC1,-1%[44.1 µM]
Cc1nc(NC(C)c2nc(-c3cccnc3)no2)c2cccnc2n1 (configuration not stated),3.5µM*
CCOC(=O)c1ccc(N2C(=O)c3n[nH]c(C)c3C2c2ccc(C(C)C)cc2)cc1 (configuration not stated),-19%
COc1ccc(/C=C/C(=O)Nc2cc(-c3nc4ccccc4o3)ccc2OC)cc1,i
CCOc1ccc(NC(=O)Cn2nc3n(c2=O)CCCCC3)cc1,27%
CCC1Oc2ccc(NC(=O)c3ccccc3F)cc2CN(Cc2ccccc2F)C1=O (configuration not stated),5.6µM*
CCCC(=O)Nc1ccc2c(c1)nc(CN1CCN(C(=O)OCC)CC1)n2C(C)C,-7%
CC(C)CNC(=O)N1CCC(OC2CCN(S(C)(=O)=O)CC2)CC1,-4%
CCOC(=O)C1(Cc2ccccc2C)CCCN(C(=O)c2cc[n+]([O-])cc2)C1 (configuration not stated),-21%
CCOc1ccccc1C(=O)NCc1nnc2c(-c3nc(C4CC4)no3)cccn12,3.2µM*
CCN(CC)c1ccc(NC(=O)CN2C(=O)c3cccnc3Sc3ccccc32)c(C)c1,-12%
O=C(CC1CCN(C(=O)C2CC2)C1)NCc1ccccc1 (configuration not stated),66%
NC(=O)[C@@H]1CN(C2CCSCC2)C[C@H]1COc1ccccc1,i
O=C(Nc1cccc(Cl)c1Cl)N1CCC2(CC1)SCC(=O)N2Cc1ccco1,i
Cc1oc(-c2ccc(Cl)cc2)nc1CSCC(=O)NCc1ccccc1Cl,31%
SMILES,Pf Dd2 inh
O=C(c1ccccc1OC1CCN(Cc2ccccn2)CC1)N1CCCC(O)C1 (configuration not stated),9%
COCCN1C(=O)[C@@H]2C[C@@H](CN2C(=O)NCc2ccccc2)Oc2ccccc21,9%[44.1 µM]
Cc1nc(CN2C[C@H](C(=O)N3CCN(CCO)CC3)C[C@@H]2c2ccc(F)cc2)cs1,-8%[44.1 µM]
CCOc1ccccc1C(=O)NC1CC(=O)N(CCc2ccc(F)cc2)C1 (configuration not stated),0%
Cc1ccccc1S(=O)(=O)N1CCC(CCC(=O)NC2CC2)CC1,-10%
CC(=O)c1ccc(N2CCN(c3ncnc4onc(-c5ccc(Cl)cc5)c34)CC2)cc1,-24%
COc1ccc(-c2nc(CN3C(=O)CN=C(c4ccccc4Cl)c4cc(Cl)ccc43)c(C)o2)cc1OC,13µM*
CCn1nnc(-c2cccc(NS(=O)(=O)NCc3ccccc3)c2)n1,-5%
O=C(COc1ccccc1)NCC(c1ccc(Cl)cc1)N1CCOCC1 (configuration not stated),-4%
COc1ccc(C(=O)N2CCc3ccc(C(=O)NCc4cccnc4)cc32)cc1,-10%
CCc1ncc2c(N3CC4CCC(C3)N4CC(F)(F)F)nc3ccccc3n12,3.2µM*
Cc1cccc(N2C(=O)CSC23C(=O)N(CC(=O)Nc2cccc(Cl)c2)c2ccccc23)c1 (configuration not stated),14µM*
Cc1cc(C(=O)N2CC(c3nnc(-c4ccncc4)o3)C3(CCOCC3)C2)nn1C (configuration not stated),-16%
COc1ccc(CCN2C(=O)N(c3ccc(C)cc3)C(=O)C2CC(=O)Nc2ccc(F)cc2)cc1 (configuration not stated),-20%
O=C1c2c(nc(COc3ccc4c(c3)OCO4)n2Cc2ccccc2)NCCN1CCOc1ccccc1,i
O=C(N[C@@H]1CN(Cc2ccc(F)cc2F)C[C@H]1CO)c1ccccc1,10µM*
CCC1CN(Cc2cccc(C)n2)CCC(=O)N1Cc1ccccc1 (configuration not stated),-7%
CCC(CC)C(=O)N1CCC2(CC1)CC(N(Cc1ccc(F)cc1)C1CC1)CCO2 (configuration not stated),-13%
Cc1ccc(-n2cc(CN3CCN(C)C(CCO)C3)cn2)cc1 (configuration not stated),-22%
CNC(=O)[C@@H]1CN(C(=O)c2cccc(C#N)c2)C[C@H]1COC,0%
Cc1cccc(CCNC(=O)C2CCCN(S(=O)(=O)c3ccc4c(c3)oc(=O)n4C)C2)c1 (configuration not stated),-21%
O=C(NCc1ccc(F)cc1)c1cc(C2CC2)nc2onc(C3CCNCC3)c12,10µM*
